An excerpt weighted towards active compounds, which were near 11% of everything screened.
HP1b binding inh – blocks HP1-beta chromodomain binding to methylated histone tails; P83916; AlphaScreen HP1-beta / biotin-H3K9me3 peptide binding; Potency, µM (doses to about 114 µM), for inactives: top-dose activity change, negative = inhibition, most hits filed as inhibitors; actives 0.56% (n = 390,000); AID 540317; note: nearly all actives have a fitted effect of over 70% in size
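AlphaScreen: HP1-beta (50 nM) preformed 30 min with biotin-H3(1-18)K9me3 peptide (50 nM) in PBS pH 7.4, 0.01% Tween-20. Compound added for 30 min at RT, then streptavidin donor/nickel chelate acceptor beads (10 ug/mL) for 30 min.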
JMJD2A Tudor – JMJD2A Tudor domain (human) inhibition. actives 4.4% (n = 390,000). AID 504339. Potency, µM (doses to about 114 µM), inactives show top-dose activity change, negative = inhibition, usual class: inhibitors. AlphaScreen JMJD2A-Tudor / H3K4me3 peptide binding; note: % is set by controls: 0 for no effect and ±100 for the full control effect; nearly all actives have a fitted effect of over 50% in size
VDR inh – inhibitors of human vitamin D receptor | P11473 | VDR-SRC2-3 peptide fluorescence polarization, 2 h | Potency, µM, inactives show max response, negative = inhibition, most hits filed as inhibitors | actives 0.93% (n = 400,000); note: % is set by controls: 0 for no effect and ±100 for the full control effect
Target sequence (P11473 whole entry, looked up): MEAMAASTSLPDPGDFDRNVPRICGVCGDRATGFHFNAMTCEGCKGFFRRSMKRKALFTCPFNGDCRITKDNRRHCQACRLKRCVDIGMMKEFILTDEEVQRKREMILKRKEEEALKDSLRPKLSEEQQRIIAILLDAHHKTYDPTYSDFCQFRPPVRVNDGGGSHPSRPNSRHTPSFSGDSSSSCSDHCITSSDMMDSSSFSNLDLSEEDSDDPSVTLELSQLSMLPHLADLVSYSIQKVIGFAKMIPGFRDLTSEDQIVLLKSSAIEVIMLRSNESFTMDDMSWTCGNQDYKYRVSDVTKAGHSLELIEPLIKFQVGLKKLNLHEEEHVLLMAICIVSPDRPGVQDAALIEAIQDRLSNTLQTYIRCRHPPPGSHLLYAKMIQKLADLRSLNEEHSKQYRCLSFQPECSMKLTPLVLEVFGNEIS
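Fluorescence polarization assay of small-molecule disruption of VDR binding to coregulator peptide SRC2-3. Compounds and controls pin-transferred, then read after 2 h incubation at ambient room temperature.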
BAZ2B inh – BAZ2B (human) inhibition; AlphaScreen BAZ2B-H3K14Ac peptide displacement; Potency, µM (titrated, usually from 114 µM), inactives show at the top dose activity change, negative = inhibition, most hits filed as inhibitors; actives 4.4% (n = 360,000); note: % is set by controls: 0 for no effect and ±100 for the full control effect; nearly all actives have a fitted effect of over 60% in size
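BAZ2B 50 nM plus b-H3(5-23)K14Ac 50 nM, PBS pH 7.4/0.01% Tween-20, 30 min RT; compound added (max 110 uM), 30 min RT; streptavidin donor/Ni-chelate acceptor beads 10 ug/mL final, 20 min dark; AlphaScreen read.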
G9a inh – blocks human histone lysine methyltransferase G9a; Q96KQ7; G9a H3K9 monomethylation, AlphaScreen, 2 h; actives 8.8% (n = 350,000); Potency, µM (titrated, usually from 102 µM), without a hit: at the top dose activity, negative = inhibition, most hits filed as inhibitors; AID 504332; note: % is set by controls: 0 for no effect and ±100 for the full control effect; nearly all actives have a fitted effect of over 75% in size
Target sequence (Q96KQ7 913-1193 limits assumed): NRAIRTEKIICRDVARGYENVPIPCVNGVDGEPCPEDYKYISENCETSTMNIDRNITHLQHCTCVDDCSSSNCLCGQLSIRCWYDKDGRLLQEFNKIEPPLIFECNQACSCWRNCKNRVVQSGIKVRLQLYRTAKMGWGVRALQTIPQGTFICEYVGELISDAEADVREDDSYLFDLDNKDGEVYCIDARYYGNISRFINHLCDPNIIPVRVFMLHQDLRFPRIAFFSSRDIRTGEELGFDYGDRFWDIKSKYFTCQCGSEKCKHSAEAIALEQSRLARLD
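AlphaScreen read-out: biotin-H3K9 peptide (500 nM) methylation by 20 nM enzyme with 20 uM SAM, 2 h at room temperature after 15 min compound preincubation; anti-monomethyl H3K9 antibody plus donor/acceptor beads, 10 min dark.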
PLK1 PBD block – inhibitors of human PLK1 polo-box domain binding. Potency, µM, for the others: max response, negative = inhibition, hits mostly inhibitors. Plk1 PBD binding of FITC phosphopeptide, fluorescence polarization. P53350. actives 2.8% (n = 360,000). AID 720504; note: series mostly up to about 57 µM; % is set by controls: 0 for no effect and ±100 for the full control effect; nearly all actives have a fitted effect of over 65% in size
Starred values were filed as active, the others as inactive; ? = inconclusive; / = not tested or not shown; [ ] = dose if it differs, or a comment. Calls come from the whole dose curve; as a rule, active = well fitted curve in the direction sought with a large enough effect; inconclusive = small, poorly fitted or top-dose-only effect, or another doubt; inactive = no such curve, though single readings can be large; an effect the other way counts as inactive or inconclusive. Potency is the fitted concentration of half-maximal effect.

SMILES	HP1b binding inh	JMJD2A Tudor	VDR inh	BAZ2B inh	G9a inh	PLK1 PBD block
O=C(Cn1ccc([N+](=O)[O-])n1)NCc1cccnc1	17%	-12%	-1%	-21%	-4%	-3%
CN(Cc1ccccc1)c1ccc(N2C(=O)CCC2=O)cc1[N+](=O)[O-]	5%	?	-28%	?	-40%	-6%
Cc1ccccc1NC1=NCC(c2ccc([N+](=O)[O-])cc2)S1 (stereo not given)	-26%	?	-5%	-30%	-39%	-9%
NC(=O)c1ccsc1NC(=O)CCS(=O)(=O)c1ccc(Cl)cc1	27%	-19%	-1%	1%	35µM*	?
CC(=NNC(=S)N1CC2CCC(CC2)C1)c1ccncn1	?	14µM*	-24%	/	/	-12%
CCCC1CC(C)(/C(C)=N\NC(N)=S)OC1=O (stereo not given)	44%	-1%	-3%	5%	14%[0.501 µM]	2%
Nc1cc(N2CCCCC2)nc(N)[n+]1OS(=O)(=O)[O-]	/	/	-1%	/	27%[59 µM]	/
O=C(CSc1nnc(-c2cccc(S(=O)(=O)N3CCCC3)c2)n1-c1ccccc1)Nc1ccc(C(=O)O)cc1	8%	?	0%	50µM*	?	75µM*
COc1ccccc1N(CC(=O)NC1CCCC1)C(=O)c1oc(C(C)(C)C)cc1C	-4%	?	-4%	?	-5%	-10%
CCN(CC)S(=O)(=O)c1ccc(N/N=C/c2cc(OC)ccc2O)nc1	32%	-25%	-20%	-2%	5%[59 µM]	-1%
CC(=O)Nc1ccc(S(=O)(=O)NC2(C(F)(F)F)C(=O)Nc3c2c(=O)[nH]c(=O)n3Cc2ccco2)cc1 (stereo not given)	/	-1%	0%	-21%	56µM*	0%
CCC[C@H](CN[C@@H](CNC)[C@H](C)CC)NCCc1cc(C(F)(F)F)cc(C(F)(F)F)c1	39%	-23%	-25%	-9%	-5%	4%
Cc1ccc(-n2c(-c3cnccn3)n[nH]c2=S)cc1	36%	8.9µM*	-7%	79µM*	7.9µM*	1%
Cc1cc2oc(=O)cc(CN3CCCC3)c2cc1C	/	/	/	/	/	-10%
COC(=O)c1ccccc1NC(=S)NC(NC(=O)COc1ccccc1)C(Cl)(Cl)Cl (stereo not given)	-20%	-25%	-28%	13%	2.2µM*	?
O=C(Cc1ccccc1)NNc1ccc2ccccc2c1	19%	-16%	-11%	-29%	?	-10%
O=C(COc1ccc(Cl)cc1Cl)NCCSc1ccc(Cl)cc1	70%	?	-13%	50%	28%	3µM*
CCOCCCNCc1cccc(OC)c1	-52%	3.5µM*	4%	?	4µM*	0%
O=C(Nc1ccc(S(=O)(=O)N2CCCC2)cc1)c1cccc(OC(F)F)c1	19%	-18%	8%	7%	35µM*	-3%
CC1(C)C2CCC1(C)C(OC(=O)CNc1ccccc1)C2 (stereo not given)	43%	0%[11.4 µM]	-13%	12%	-5%[12.7 µM]	19µM*
CC(C)Cn1c(-c2csc3c2CCCC3)n[nH]c1=S	1%	79µM*	-15%	?	8.9µM*	-6%
O=C(COc1ccc(Br)cc1Cl)N1CCN(c2ncccn2)CC1	28%	-19%	-6%	13%	-1%[2.33 µM]	-8%
CC(=O)Nc1ccc(SCC(CC(C)C)N2CCN(CCc3ccccc3)CCC2=O)cc1 (stereo not given)	24%	-28%	?	/	/	/
COc1ccc(C(=O)OCCN2CCCCC2)cc1	31%	-2%	-2%	-18%	6%[59 µM]	2%
CC1(C)CC(=O)C(C(c2cccc([N+](=O)[O-])c2)C2C(=O)CC(C)(C)CC2=O)C(=O)C1	28%	-16%	?	0%	1%[59 µM]	-22%
SMILES	HP1b binding inh	JMJD2A Tudor	VDR inh	BAZ2B inh	G9a inh	PLK1 PBD block
CCOc1ccccc1CN1CCN(Cc2[nH]c3ccccc3c2C)CC1CCO (stereo not given)	-11%	?	2%	-31%	71µM*	-20%
COc1ccccc1C(=O)NCCC(=O)Nc1ncccc1O	57%	?	5%	6%	20%	-2%
NC(=O)c1ccc(NC(=O)CSC(=O)c2ccccc2)cc1	-33%	-15%	?	/	/	27µM*
Cc1no[n+]([O-])c1COc1ccc(/C=C2\NC(=S)NC2=O)cc1	12%	-10%	-3%	-5%	-14%	-7%
CCOC(=O)c1c(-c2ccccc2)csc1NC(=O)c1cc(-c2ccc(F)cc2)on1	-15%	1%	?	-10%	4µM*	/
CN(C)c1ccc(CNC(=O)C2CCN(C(=O)c3ccc(-n4ccc5ccccc54)s3)CC2)cc1	?	18µM*	3%	-29%	?	/
CSc1ccc(S(=O)(=O)Nc2ccc(OCC(=O)N3CCOCC3)cc2)cc1	24%	-9%	-13%	2%	11µM*	?
Cc1noc(C)c1CSCC(=O)N(C)CC(=O)Nc1ccccc1Cl	21%	-5%	4%	-5%	5%[0.501 µM]	-15%
CN1CCN(S(=O)(=O)c2ccc(N3CCc4ccccc4C3)nc2)CC1	-16%	8.9µM*	?	-38%	-31%	7.5µM*
O=[N+]([O-])c1cccc(-c2cn(-c3ccccc3)c(=S)[nH]2)c1	26%	-28%	10%	1%	1.6µM*	-10%
COCC(=O)N[C@@H]1c2cc(OC)c(OC)cc2C[C@H]1OCc1ccccc1	30%	-6%	-15%	/	/	-6%
Cc1ccc(C)c(S(=O)(=O)N2CCN(CC(=O)NC(=O)NCc3ccco3)CC2)c1	?	50µM*	-9%	-25%	-33%	?
Nc1ccc2c(S(=O)(=O)O)cccc2c1S(=O)(=O)O	52%	-21%	25%	/	/	0%
CCn1nc(-c2ccccc2)c(-c2ccccc2)c(C(=O)Nc2nc(C)c(C(C)=O)s2)c1=O	10%	-32%	-1%	-24%	?	/
O=C(CNCc1ccc(Cl)cc1)Nc1ccc(C(=O)N2CCCCC2)cc1	45µM*	1.1µM*	8%	56µM*	7.1µM*	6%
COc1cccc(CCN2C(=O)C(=O)N([C@@H](CNCc3ccccc3)Cc3ccccc3F)C[C@@H]2C(C)(C)C)c1	-14%	-23%	-27%	9%	21%[12.7 µM]	-11%
O=C(/C=C/c1ccc([N+](=O)[O-])cc1)N1CCN(Cc2ccccc2)CC1	23%	-9%	5%	2%	-3%	-3%
CC1(OC(=O)c2ccc(Cl)nc2)C(=O)C=C2C=C3CCCN3C=C2C1=O (stereo not given)	?	45µM*	?	?	-32%[59 µM]	?
Cc1cc(/C(=N/O)C(C)(C)NO)ccc1Cl	-18%	20µM*	-12%	-8%	?	-6%
CC(C)(C)c1ccc(-c2n[nH]c(=S)n2-c2ccccc2)cc1	49%	-20%	9%	12%	2.8µM*	-26%
Cc1cc(C)c2c(CC(=O)Nc3nnc(C(C)C)s3)coc2c1	7%	-17%	6%	-20%	3%[59 µM]	/
c1ccc2c(c1)nc(NC1CCCCC1)c1nncn12	24%	-12%	2%	-3%	45µM*	3%

Bioassay records: PubChem, National Center for Advancing Translational Sciences (NCATS)
